In PubChem BioAssay one finds composite z-score data, which are given here for 13 compounds.

The test system of the test is Sam68 (KHDRBS1). As to the kind of experiment: Sam68 small-molecule binders, primary screen, biochemical, small-molecule microarray, 635 nm fluorescence (AID 1125).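 Also: score merges 667 nm channel intensity with signal to noise over triplicate slides.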 Particulars: small-molecule microarray binding, higher = more signal.
As to `COCCOC(=O)N1C(=O)[C@@]2(c3ccccc31)[C@H](C(=O)N1CCCCCCC1)[C@H]1C(=O)O[C@H](c3ccccc3)[C@H](c3ccccc3)N1[C@@H]2c1ccccc1OCCO`, the composite z-score stood at 1.29.
The result for `COCCn1c(C(=O)N(C)C)cc2c1C[C@H]1CN(C(=O)c3ccccc3)[C@@](Cc3ccc(F)cc3)(C(=O)OC)[C@@H]21` reads 0.459; that for `CC(C)N1C(=O)c2ccccc2[C@](C)(C(=O)NCCCN(C)C)[C@@H]1c1ccc(CO)cc1`, -0.283.
`O=C1C2C=CC(C(O)c3ccc(-c4ccccc4)s3)N(Nc3ccccc3F)C2C(=O)N1c1ccccc1` (stereo not drawn) displayed a composite z-score of 1.29.
As for `CN1C(=O)C2C(C1=O)C1C=C(c3ccc(CO)cc3)C2C(C2CC2)N1Cc1sc2ccccc2c1Cl` (stereo not drawn), the figure is 1.3.
In turn, `CO[C@H]1O[C@H](CO)[C@@H](OC(=O)Nc2ccc3c(c2)OCO3)[C@H](OC(=O)Nc2ccc3c(c2)OCO3)[C@H]1OC(=O)Nc1ccc2c(c1)OCO2` gave a composite z-score of 1.29.
With `C=CC[C@]1(C(=O)NCCN2CCOCC2)N=C(c2ccc(OCCCO)cc2)O[C@H]1c1ccccc1N=[N+]=[N-]`, the composite z-score is 1.24.
As to `C=CCNC(=O)[C@@H]1[C@H]2C(=O)O[C@H](c3ccccc3)[C@H](c3ccccc3)N2[C@H](c2ccccc2OCCO)[C@@]12C(=O)N(C(=O)OCCOC)c1ccc(C#CCC(C(=O)OC)C(=O)OC)cc12`, the composite z-score was 1.32.
The result for `CC(C)[C@H]1COC(=O)N1C(=O)[C@H]1[C@@H](c2ccccc2)N(c2ccccc2)O[C@@H]1C` reads 0.618; that for `O=C1O[C@@H](c2ccccc2)[C@@H](c2ccccc2)N2[C@@H](c3ccc(O)cc3)[C@]3(C(=O)Nc4ccc(C#CCCO)cc43)[C@@H](C(=O)O)[C@H]12`, 0.872.
The result for `Cc1ccc(S[C@]2(C(=O)NCCCN(C)C)CC(=O)N(C(C)C)[C@@H]2c2ccc(CO)cc2I)cc1` reads 0.271; that for `Cc1ccc(N2C(=O)c3ccccc3[C@](C)(C(=O)NCCN3CCOCC3)[C@@H]2c2ccc(CO)cc2)nc1`, -1.39; that for `COC(=O)C(CC#Cc1ccc2c(c1)[C@]1(C(=O)N2)[C@H](C(=O)N2CCCCCCC2)[C@H]2C(=O)O[C@H](c3ccccc3)[C@H](c3ccccc3)N2[C@@H]1c1ccccc1OCCO)C(=O)OC`, 1.32.
